# Laboratory results taken from the supplement of paper PMC6555819.
# Test system: PPARg:RXRa 270nM:90nM, anti-RXR (NR concentration 270 nM, RXRa partner concentration 90 nM)
# Test: PBM binding z-score (relative to random genomic background probes); higher = stronger binding; sequences stand for … in GC…GCGATTGACAGCGTAGAATGAAGG
# Method in brief: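 Binding z-scores take random background probes as their reference. They come from custom Agilent 4×180K protein-binding microarrays incubated 1 h with ligand-free nuclear receptor dimers, with antibodies against each partner (one per run) detecting binding. Scanned fluorescence was regression-normalized.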
row,Sequence,PBM binding z-score
1,ACTCGGAGGACAAGGGTCAGAGCTACGCCAGTGA,4.83
2,AGAATTAGGTTATACGTAGATCAGGGAAGAAAGT,2.95
3,ATATGTAGGTTATCGGTTCATTCAGTTTGCGCAT,5.22
4,TCTGCTAGGTCAGTTGGTAAGCTAACGAGCTGCC,1.28
5,ACTAGCAGGCCAAGGGTCACTCAGGATTAGTCCG,7.62
6,CCTAGAAGGCCAGGGTCACTCAAGCATTTCGCTT,1.35
7,ATCTCTAGGTAAAGTTCAGTGTAAGATCGATAGA,4.49
8,CTAACTAGGTCAAGGACAGTGAATCTCCGCACGC,6.92
9,ACTATTAGGTGACTTAGGGCAACCGATACGACGC,1.34
10,CCTACTGGGCCAAAAAGATCATTGATGCCGATAA,0.504
11,CCAGACAGGTGAAAGGTAACTCGGTCTGGTACGC,5.52
12,TCTAGTTGGTCAAAGGTCACACATTCGAAATGCG,9.09
13,TCTAGTTGGTCGAAGGTCACACACTCGAAATGCG,7.58
14,ATCTCTAGCTAACCAAGTTCAGTGAATGCCGAAC,-0.251
15,CGTCCAAGGTCAGCAAGTCAGTGAAAGCGACGTG,3.14
16,ATCGAAAGGTCGATGTGAGTATAGAGAAAGGGAA,1.77
17,TTACCAAGGTGAACGTCGTTGATCCCTCTGTAGA,1.25
18,AGAACGAGGGCACGCTGAGTTGATAGCAGAGTAG,1.79
19,CATACAGGGTCAGCTAGGCGAGAGTAGGGACGGC,2.91
20,CGTCCATGGTCAATGCTAGGTCAGTGAAAGCATT,-0.408

row,Sequence,PBM binding z-score
1,CCGACTGGTGCAGAAAGGTTACCATACCATCCGG,1.18
2,ATACGTAGGTTAGCTGGGGTCATTCAGACTAGGC,2.91
3,TCTAGTTGGTCACGGTGGTCACACACGACGGGTA,2.15
4,ATATGTAGGTTAAGGGTTATTCAGGTTGGTTCGC,8.81
5,TCTGCTACGTCAGTTGGTCAGCTAACGAGCTGCC,0.0272
6,TCATATAGGTAAACAGGGGAAAGTCCGTAAGTTA,2.89
7,ACTATTAGTTGAGACGAGGGCAACCGCTAGGTTG,0.207
8,TCTCTGAGGACACGAAAGGTCAGAGCTCGACATC,2.9
9,CCTAATGGGCCACGAAAGGTCATTGATTCAGTGA,4.1
10,TCTAGTTGGTCAAAGGTCACACGCTCGAAATGCG,10.1
11,CCTATTGGGCCATCAGGTCATTGATATCAACGTT,2.49
12,TGAATGAGGTTAAAGAGCAGGGAACGTGGCGTCG,6.01
13,GTTCGGAGGACAAGGTCAGAGCTTTGTCCGTAGA,1.29
14,TCATATAGGTAATACAGGTGAAAGCCGGCATCTA,2.68
15,GCTTACGGGTCAAAGGTTATTGCATGAATAGAAT,9.3
16,TCTAGTAGGTTACCAATGGGGCATTCAGCTTTCT,2.93
17,CGAACGATGGCATGAGTTGATAGCAAATGCCGAT,0.203
18,CCGACTGGGGCCGAAAGGTTACCATACCATCCGG,1.84
19,CGTCCAAGGTCAAAGGTCAGTTAAGAGATGACGG,8.31
20,CCTAGCAGGCCAGGGTCACTCAAGCATTTCGCTT,1.65
